The record followed here is PubChem BioAssay (Tox21).

Inconclusive results are not listed. Values without a mark were called inactive. Active and inactive are the calls of the source. Unless noted, calls come from the whole dose curve; as a rule, active = well fitted curve in the direction sought with a large enough effect in the repeat runs; inconclusive = weak or mixed curves; inactive = no such curve, though single readings can be large; an effect the other way counts as inactive or inconclusive.

Test [1] is described as follows: qHTS assay to identify small molecule antagonists of the thyroid receptor (TR) signaling pathway - cell viability counter screen (AID 743064). Note: nearly all actives have a fitted effect of over 50% in size. In a few lines: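 Plate GH3.TRE-Luc cells; incubate 4 h at 37 °C; add compound, then T3 to 1 nM final; incubate 23.5 h; add CellTiter-Fluor; incubate 30 min at 37 °C, 5% CO2; read fluorescence.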
In test [2] the test system is thyroid hormone receptor (rat, GH3 cells). The test can be described thus: qHTS assay to identify small molecule agonists of the thyroid receptor (TR) signaling pathway (AID 743066; calls by dose curve; note: potency is the fitted concentration of half-maximal effect).
Test [3] deals with Estrogen receptor (Homo sapiens) (UniProt P03372). The experiment in a line: qHTS assay to identify small molecule antagonists of the estrogen receptor alpha (ER-alpha) signaling pathway (AID 743069; active = well fitted curve in the direction sought with a large enough effect in the signal ratio in the repeat runs, not every such curve was filed as active; the % refers to the signal ratio). In a few lines:
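HEK293 cells stably carrying an ER-alpha-UAS-bla beta-lactamase reporter were pre-cultured overnight in 2% charcoal-stripped FBS medium. Test compounds in DMSO were added together with 17beta-estradiol for 18 hr at 37C. Read-out was fluorescence after 2 hr with LiveBLAzer B/G FRET substrate at room temperature.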

Test [4] in a line: qHTS assay to identify small molecule antagonists of the estrogen receptor alpha (ER-alpha) signaling pathway - cell viability counter screen (AID 743074; calls by dose curve; note: nearly all actives have a fitted effect of over 45% in size).
Test [5] addresses Estrogen receptor (Homo sapiens) (UniProt P03372). The test can be described thus: qHTS assay to identify small molecule agonists of the estrogen receptor alpha (ER-alpha) signaling pathway (AID 743075; calls by dose curve).
For test [6] the target is unchanged. The experiment in a line: qHTS assay to identify small molecule agonists of the estrogen receptor alpha (ER-alpha) signaling pathway using the BG1 cell line (AID 743079). Note: nearly all actives have a fitted effect of over 20% in size. To be noted: BG1Luc4E2 cells, ERE-luciferase agonist, 22 h.
The nature of test [7]: qHTS assay to identify small molecule antagonists of the estrogen receptor alpha (ER-alpha) signaling pathway using the BG1 cell line (AID 743080; calls by dose curve;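 note: BG1 cells stimulated with 17beta-estradiol alongside compound; nearly all actives have a fitted effect of over 25% in size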). In a few lines:
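BG1-Luc-4E2 cells (endogenous full-length ER-alpha, stable 4×ERE-luciferase) were starved 5 days in phenol-red-free medium with 10% charcoal-stripped FBS, plated 24 h, then given compound plus 17beta-estradiol for 21.5 h at 37 C; ONE-Glo luminescence read after 30 min.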

Test [8] is described as follows: qHTS assay to identify small molecule antagonists of the estrogen receptor alpha (ER-alpha) signaling pathway using the BG1 cell line - cell viability counter screen (AID 743081).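 Note: compound given together with 17beta-estradiol as the ER stimulus; nearly all actives have a fitted effect of over 45% in size.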
A further test deals with Aromatase (Homo sapiens) (UniProt P11511). The experiment in a line: qHTS assay to identify aromatase inhibitors (AID 743083). Note: nearly all actives have a fitted effect of over 55% in size.
Test [9] in a line: qHTS assay to identify small molecule antagonists of the thyroid receptor (TR) signaling pathway (AID 743065). Note: nearly all actives have a fitted effect of over 55% in size. In a few lines:
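GH3.TRE-Luc rat pituitary cells carrying two TR response elements driving luciferase were plated for 4 h, given compound plus 1 nM T3 (final), and incubated 23.5 h at 37 C. ONE-Glo luminescence measured reporter inhibition; CellTiter-Fluor fluorescence tracked cytotoxicity.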
% is set by controls: 0 for no effect and ±100 for the full control effect.

Sequence of Estrogen receptor (Homo sapiens) (P03372 whole entry, looked up): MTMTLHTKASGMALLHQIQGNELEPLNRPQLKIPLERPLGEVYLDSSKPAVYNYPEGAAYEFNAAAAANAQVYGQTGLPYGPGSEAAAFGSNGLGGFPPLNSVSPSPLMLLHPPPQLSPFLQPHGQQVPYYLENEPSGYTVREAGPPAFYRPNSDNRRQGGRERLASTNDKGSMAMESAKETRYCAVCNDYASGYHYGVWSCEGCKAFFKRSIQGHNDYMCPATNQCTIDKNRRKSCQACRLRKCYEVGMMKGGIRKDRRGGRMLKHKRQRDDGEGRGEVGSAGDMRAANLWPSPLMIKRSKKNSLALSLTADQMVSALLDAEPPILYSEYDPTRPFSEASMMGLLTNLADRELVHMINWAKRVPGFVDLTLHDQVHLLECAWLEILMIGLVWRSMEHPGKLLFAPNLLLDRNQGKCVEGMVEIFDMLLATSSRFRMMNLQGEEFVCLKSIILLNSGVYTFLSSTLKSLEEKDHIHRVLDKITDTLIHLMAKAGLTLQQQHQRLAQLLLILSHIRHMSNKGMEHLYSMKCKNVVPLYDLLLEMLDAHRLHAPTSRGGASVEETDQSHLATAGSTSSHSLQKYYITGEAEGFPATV
Sequence of Aromatase (Homo sapiens) (P11511 whole entry, looked up): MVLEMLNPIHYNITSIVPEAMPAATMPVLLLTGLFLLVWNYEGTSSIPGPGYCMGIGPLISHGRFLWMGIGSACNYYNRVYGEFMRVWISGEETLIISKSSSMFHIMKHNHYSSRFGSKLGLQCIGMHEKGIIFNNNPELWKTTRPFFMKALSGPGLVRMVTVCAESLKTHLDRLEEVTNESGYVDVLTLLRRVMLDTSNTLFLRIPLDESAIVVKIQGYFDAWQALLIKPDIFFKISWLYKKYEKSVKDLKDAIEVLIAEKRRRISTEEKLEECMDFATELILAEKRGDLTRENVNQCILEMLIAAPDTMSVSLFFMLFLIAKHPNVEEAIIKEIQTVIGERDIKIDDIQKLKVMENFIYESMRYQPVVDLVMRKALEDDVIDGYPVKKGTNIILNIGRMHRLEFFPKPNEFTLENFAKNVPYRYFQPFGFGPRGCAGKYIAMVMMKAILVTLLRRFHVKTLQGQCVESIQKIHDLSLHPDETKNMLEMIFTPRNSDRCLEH

As for `c1cncc([C@@H]2CCCCN2)c1`, the Potency result in test [1], in test [2], in [3], in test [4], in [5] and in [7] was “inactive” throughout. The Potency entry (in test [8]; with Aromatase (Homo sapiens)) was “inactive” each time. The activation in test [6] (at 70.3 µM (top of the series)) is -1.75%.

`CC(C)NCC(O)c1ccc([N+](=O)[O-])cc1` (configuration not stated): the Potency entry (in test [1]; in test [2]; in [4]; in test [8]; with Aromatase (Homo sapiens)) was “inactive” each time.

Take `O=C(O)C(F)(F)C(F)(F)C(F)(F)C(F)(F)C(F)(F)C(F)(F)F`: the Potency result (in [1]; in [9]; in test [2]; in [8]; with Aromatase (Homo sapiens)) was “inactive” throughout.

In the case of `O=[N+]([O-])CCO`, the Potency result in test [1], in [2], in test [3], in test [4], in [5] and in [7] was “inactive” throughout. Further, the Potency result (in test [8]; in the test with Aromatase (Homo sapiens)) was “inactive” throughout. Also, the activation in test [6] (at 95 µM (top of the series)) is -2.33%.

On to `CCCCCCCCSC(=O)Oc1cc(Cl)nnc1-c1ccccc1`, for which the Potency result in test [1], in test [2], in test [4], in test [5], in [7] and in test [8] was “inactive” in each case. Moreover, the Potency result with Aromatase (Homo sapiens) is “inactive”. In addition, in [6] (at 70.3 µM (top of the series)), the activation is 3.18%.

For `COc1cccc(C=O)c1`, the Potency entry in test [1], in test [2], in [3], in [4], in test [5] and in [8] was “inactive” in each case. In addition, the Potency result with Aromatase (Homo sapiens) was “inactive”. For the same compound, the activation in test [6] (at 70.3 µM (top of the series)) is -1.53%.

For `BrCCc1ccccc1`, the Potency result (in test [1]; in test [2]; in test [4]; in test [8]; in the test with Aromatase (Homo sapiens)) was “inactive” in each case.

For `CC[C@@H](CO)NC(=O)[C@@H]1C=C2c3cccc4c3c(cn4C)C[C@H]2N(C)C1`, the Potency result (in [1]; in test [2]; in test [4]; in test [5]; in test [8]; in the test with Aromatase (Homo sapiens)) was “inactive” each time. Also, in test [6] (at 70.3 µM (top of the series)), the activation was 13.7%.

Turning to `N[C@@H](Cc1ccc(Oc2cc(I)c(O)c(I)c2)c(I)c1)C(=O)O`, the Potency result in test [1], in test [3], in test [4], in test [5], in [7] and in test [8] was “inactive” throughout. The Potency entry with Aromatase (Homo sapiens) is “inactive”. The Potency in test [2] is 0.168 µM (active). In addition, the activation in [6] (at 70.3 µM (top of the series)) is -1.5%.

As for `C=CC(=O)OCCN(C)C`, the Potency entry (in test [1]; in test [2]; in [4]; in test [8]; in the test with Aromatase (Homo sapiens)) was “inactive” throughout.

As for `O=[N+]([O-])c1cccc(CCl)c1`, the Potency entry in test [1], in test [2], in [4] and in [8] was “inactive” each time.

Turning to `CCC1(CC)C(=O)C=CNC1=O`, the Potency result in test [1], in test [2], in test [3], in test [4], in test [5] and in [7] was “inactive” throughout. The Potency entry (in [8]; with Aromatase (Homo sapiens)) was “inactive” each time. In [6] (at 70.3 µM (top of the series)), the activation was 10.4%.

As to `O=P(O)(O)CN(CP(=O)(O)O)CP(=O)(O)O`, the Potency entry in test [1], in [2], in [3], in test [4], in test [5] and in test [8] was “inactive” in each case. The Potency result with Aromatase (Homo sapiens) is “inactive”. In addition, the activation in [6] (at 32.5 µM (top of the series)) was 11.2%.

Turning to `CCN(CC)C1CCCCC1`, the Potency result in test [1], in [2], in test [3], in test [4], in test [5] and in test [7] was “inactive” throughout. Further, the Potency result (in test [8]; in the test with Aromatase (Homo sapiens)) was “inactive” throughout. For the same compound, in test [6] (at 70.3 µM (top of the series)), the activation is 6.19%.

For `CC(O)CCl` (configuration not stated), the Potency entry in test [1], in test [2], in test [3], in test [4], in [5] and in test [8] was “inactive” throughout. The Potency entry in the test with Aromatase (Homo sapiens) is “inactive”. For the same compound, in test [6] (at 70.3 µM (top of the series)), the activation was 8.02%.

As for `COC(=O)[C@@H](N)CCCN/C(N)=N/[N+](=O)[O-]`, the Potency entry (in test [1]; in test [9]; in test [2]; in [4]; in test [8]; with Aromatase (Homo sapiens)) was “inactive” in each case.

Consider `CC(=NC#N)N(C)Cc1ccc(Cl)nc1`, for which the Potency result (in test [1]; in test [2]; in [4]; in test [8]; with Aromatase (Homo sapiens)) was “inactive” throughout.

Consider `CCOC(=O)c1ncn2c1CN(C)C(=O)c1c(I)cccc1-2`, for which the Potency entry in test [1], in test [2], in test [3], in test [4], in [5] and in [7] was “inactive” throughout. Besides, the Potency result (in test [8]; in the test with Aromatase (Homo sapiens)) was “inactive” each time. Moreover, in test [6] (at 70.3 µM (top of the series)), the activation was -3.09%.

Take `CC(C)(C)NC[C@H](O)c1ccc(O)cc1Cl`: the Potency entry (in test [1]; in [2]; in test [4]; in [8]; with Aromatase (Homo sapiens)) was “inactive” each time.

For the compound `NCCOS(=O)(=O)O`, the Potency entry in test [1], in test [2], in [3], in test [4], in [5] and in test [8] was “inactive” in each case. The Potency result with Aromatase (Homo sapiens) is “inactive”. For the same compound, the activation in test [6] (at 70.3 µM (top of the series)) was -1.11%.

For the compound `Brc1c(Br)c(Br)c(Br)c(Br)c1Br`, the activation in test [6] (at 8.47 µM (top of the series)) was 1.05%.
